# Data reported in PubChem BioAssay AID463173 (ICCB-Longwood Screening Facility, Harvard Medical School, 2010).
# The whole screen tested about 52,000 compounds, of which about 4,300 (8.3%) were called active. Rule as the data show it: active = survival mostly below about 52% (no sharp cut-off); inactive = mostly above about 56%. The sample as a whole holds a higher share of actives than the screen did.
# System: DeltatarO mutant
# Test: S. aureus survival, RN4220 and DeltatarO strains – OD600, teichoic acid synthesis inhibitors, primary screen (AID 463173)
# Settings: S. aureus RN4220 wild type/DeltatarO growth, OD600, 18 h, stronger effect = lower value, screened at 18.75 µg/mL (by protocol)
row,Structure (SMILES),survival
1,CCOc1ccc(/C=C/C(=O)Nc2sc3c(c2C(=O)OC)CCCC3)cc1,110% (inactive)
2,Cc1ccc(CN(Cc2ccco2)C(=O)COc2ccc(Cl)cc2Cl)cc1,96% (inactive)
3,COc1ccc(-c2nn3c(-c4ccc(OC)cc4)nnc3c3ccccc23)cc1,102% (inactive)
4,Clc1ccc(CCNc2ncnc3c2c(-c2ccccc2)cn3-c2ccccc2)cc1,94% (inactive)
5,O=S(=O)(NCCc1nnc2ccc(SCc3c(F)cccc3Cl)nn12)c1ccccc1,58% (inactive)
6,CCOc1ccc(CCNC(=O)c2cnc3sc(N(CC)CC)nn3c2=O)cc1OCC,122% (inactive)
7,CSc1nc(Nc2ccc(F)cc2)cc(-c2ccccc2)n1,-5% (active)
8,CC(C)c1nn2c(=O)cc(COC(=O)c3ccccc3Cl)nc2s1,88% (inactive)
9,Cc1cccc(N(CC(=O)NCc2ccccc2)S(C)(=O)=O)c1C,70% (inactive)
10,CCCOc1ccc(NC(=O)CC2C(=O)N(c3ccc(C)cc3)C(=O)N2Cc2cccc(OC)c2)cc1 (stereo unspecified),46% (active)
11,COc1ccc(OC)c(NC(=O)CN2C(=O)CCc3cc(S(=O)(=O)N4CCCCC4)ccc32)c1,32% (active)
12,Cc1cccc(CNS(=O)(=O)c2csc(C(N)=O)c2)c1,76% (inactive)
13,CCOCCCn1c(SCC(=O)Nc2ccccc2CC)nc2ccccc2c1=O,80% (inactive)
14,COc1ccc(C)cc1NC(=O)c1ccc2c(c1)CCN2S(=O)(=O)c1ccc(Cl)cc1,79% (inactive)
15,CCCCNC(=O)c1nn(-c2ccc(CC)cc2)nc1CO,41% (active)
16,CS(=O)(=O)c1ncc(Cl)c(C(=O)Nc2c(C(=O)Nc3ccccc3)oc3ccccc23)n1,55% (inactive)
17,CCOC(=O)c1c(S(=O)(=O)N2CCN(c3cccc(C(F)(F)F)c3)CC2)c(C)n(C)c1C,116% (inactive)
18,Cc1ccc(-c2noc(CSc3nnc(C)n3-c3ccc(C)cc3)n2)cc1,101% (inactive)
19,CCS(=O)(=O)c1oc(-c2ccc(F)cc2)nc1S(=O)(=O)c1ccc(Br)cc1,-5% (active)

row,Structure (SMILES),survival
1,CCN(c1cccc(C)c1)S(=O)(=O)c1nnc(NC(=O)C2CCCCC2)s1,71% (inactive)
2,CCOC(=O)c1cnc2ccc(Br)cc2c1NCCN1CCOCC1,76% (inactive)
3,Cc1cc(C(=O)Nc2cccc(OC(C)C)c2)c(C)o1,105% (inactive)
4,Cc1cccc(C(=O)Oc2c(Sc3ccccc3)c(C)nn2C(C)(C)C)c1,57% (inactive)
5,CCOC(=O)c1cc(-c2ccc(C)cc2)n(CCC(=O)NCc2ccccc2)c1C,108% (inactive)
6,CC1CN(C(=O)N2CCC(C(=O)NC3CCCCCC3)CC2)c2cc(Cl)ccc2O1 (stereo unspecified),61% (inactive)
7,O=C(Cn1cc(S(=O)(=O)N2CCCC2)c(S(=O)(=O)N2CCCC2)c1)Nc1cccc(F)c1,98% (inactive)
8,COc1cccc(/C=C(\C#N)C(=O)Nc2ccc(NC(C)=O)cc2)c1OC,89% (inactive)
9,CCOC(=O)C1=C(CS(=O)(=O)c2ccc(OC)c(Cl)c2)NC(=O)NC1c1cccc(OC)c1 (stereo unspecified),59% (inactive)
10,CC(C)C(c1nnnn1C1CCCC1)N1CCN(C(=O)c2ccco2)CC1 (stereo unspecified),86% (inactive)
11,O=C(NCCc1csc2nc(-c3ccccc3F)nn12)C(=O)Nc1cc(F)ccc1F,79% (inactive)
12,CN(C)c1ccc(/C=C/c2noc(-c3ccccc3O)n2)cc1,86% (inactive)
13,CC1CN(C(=O)Nc2ccc(C(=O)NCCc3ccccc3Cl)cc2)c2ccccc2S1 (stereo unspecified),61% (inactive)
14,O=C(NCCCN1CCN(c2ccccc2F)CC1)c1cc2c(Cl)nc3ccccc3c2s1,51% (active)
15,O=C(c1ccccc1F)N1CCC(c2nc3c(nnn3Cc3cccc(F)c3)c(=O)[nH]2)CC1,47% (inactive)
16,Cc1cn2c(=O)cc(COC(=O)c3cccc(NC(=O)c4ccccc4Cl)c3)nc2s1,102% (inactive)
17,COCCn1c(SCC(=O)c2ccc(F)cc2)nc2cc(C(=O)NC3CCCC3)ccc2c1=O,94% (inactive)
18,COc1ccc(CN(Cc2ccco2)C(=O)c2ccccc2F)cc1,74% (inactive)
19,CCCCOC(=O)c1ccc(NC(=O)Cc2coc3ccc(C(C)C)cc23)cc1,69% (inactive)

row,Structure (SMILES),survival
1,Cc1ccc2nc(/C(C#N)=C/c3ccccc3F)[nH]c2c1,31% (active)
2,CCOC(=O)c1ccccc1NC(=O)CSc1ncc2c(n1)-c1ccccc1N(CC)S2(=O)=O,83% (inactive)
3,COc1ccc(C(=O)Nc2cccc(OCc3cc(=O)n4c5c(sc4n3)CCCC5)c2)cc1,55% (inactive)
4,Cc1ccc(C)c(Cn2c(C(C)NC(=O)c3ccccc3)nc3ccccc32)c1 (stereo unspecified),88% (inactive)
5,O=C(NCCC1=CCCCC1)c1ccc2c(c1)N(Cc1ccccc1)C(=O)c1ccccc1S2=O (stereo unspecified),70% (inactive)
6,Cc1ccc(CC(=O)N(Cc2nc(-c3ccc(C)cc3)no2)C(C)C)cc1,-4% (active)
7,CC(=O)c1ccc(N2CCN(C(=O)Nc3cn(CC(C)C)c(=O)c4ccccc34)CC2)cc1,80% (inactive)
8,Cc1ccc(NC(=O)CSc2nc3ccccc3c(=O)n2CCC(=O)NC2CCCCC2)cc1C,86% (inactive)
9,Cc1ccc(S(=O)(=O)CC(=O)Nc2nc3c(C)cc(C)cc3s2)cc1,96% (inactive)
10,CCc1ccccc1NC(=O)CN(c1cc(C(F)(F)F)ccc1Cl)S(=O)(=O)c1ccccc1,44% (active)
11,CCOc1cccc(C2Oc3nc(SC)nnc3-c3ccccc3N2C(C)=O)c1OC (stereo unspecified),59% (inactive)
12,C=CCc1ccccc1OCc1nc2ccccc2n1CC,49% (inactive)
13,COc1ccc(Nc2nc(N)nc(N)c2S(=O)(=O)c2ccccc2)cc1,78% (inactive)
14,CCOC(=O)c1c(NC(=O)/C=C/c2ccc(Cl)cc2)sc2c1CCC(C)C2 (stereo unspecified),44% (active)
15,CN(C)S(=O)(=O)c1ccc2c(c1)N(CC(=O)N1CCN(c3ccccc3F)CC1)CCS2,119% (inactive)
16,Cc1cccc(N2CCN(C(=O)c3ccc4nc(N5CCC(C)CC5)sc4c3)CC2)c1C,1% (active)
17,COc1ccc(-c2cc(C(F)(F)F)nc(SCC(=O)N3CCCCC3C)n2)cc1OC (stereo unspecified),52% (inactive)
18,Cn1c(=O)n(C)c2cc(NS(=O)(=O)c3ccccc3)c(NCc3ccccc3)cc21,68% (inactive)
